Bioassay records from PubChem BioAssay.
Most compounds without a hit are left out; they make up all but 3.5% or so of the library.
FBW7 act = human FBW7 E3 ligase activation, primary screen. Q969H0. AlphaScreen FBW7–phospho-cyclin E peptide binding, activator screen. normalized activity (activation), % at 26.1 µM. actives 0.13% (n = 650,000); in the data active means normalized activity above about 1.9%;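 further: purified mutant Fbw7 with reduced substrate affinity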
GPR151 activ = activators of human GPR151; activation, % at 11.2 µM; actives 1% (n = 650,000); Q8TDV0; PathHunter beta-arrestin GPR151 cells, luminescence; in the data active means activation above about 4.9%;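 further: 0% = median of compound wells and 100% = cells with positive control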
Target sequence (Q8TDV0 whole entry, looked up): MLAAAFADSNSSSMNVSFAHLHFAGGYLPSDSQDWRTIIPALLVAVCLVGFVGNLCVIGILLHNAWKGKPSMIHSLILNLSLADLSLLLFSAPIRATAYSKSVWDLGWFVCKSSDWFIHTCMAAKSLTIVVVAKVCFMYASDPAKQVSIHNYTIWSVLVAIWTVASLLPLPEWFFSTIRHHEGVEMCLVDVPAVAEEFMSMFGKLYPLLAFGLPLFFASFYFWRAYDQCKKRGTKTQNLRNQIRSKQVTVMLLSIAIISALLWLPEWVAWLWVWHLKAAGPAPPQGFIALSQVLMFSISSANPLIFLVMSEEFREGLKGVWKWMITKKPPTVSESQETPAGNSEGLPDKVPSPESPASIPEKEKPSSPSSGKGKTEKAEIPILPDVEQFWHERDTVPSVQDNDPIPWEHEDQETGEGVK
MITF inh = inhibitors of human MITF; O75030; actives 0.91% (n = 650,000); AlphaScreen MITF homodimerization, bead proximity signal; inhibition, % at 2.6 µM; in the data active means inhibition above about 50%;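 further: 0% = vehicle wells with protein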
TEAD-YAP block = TEAD-YAP interaction inhibition | actives 1.4% (n = 640,000) | AID 1259422 | HEK-TIYL cells, TEAD-Gal4/YAP UAS-luciferase luminescence | inhibition, % at 9.12 µM; in the data active means inhibition above about 32%;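 further: 0% = median of test compound wells and 100% = reference inhibitor wells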
MITF inh conf = human MITF inhibition, confirmation | shares compounds with MITF inh | AlphaScreen MITF homodimerization, biotin/His-MITF beads | inhibition, % at 2.6 µM | actives 16% (n = 4,700) | AID 1259372;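 active means inhibition above a cutoff derived from the DMSO control wells, cut at about 28% in these data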;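 further: 0% = MITF dimer wells with DMSO only; inhibitors lower the bead chemiluminescence by keeping MITF from dimerizing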
AlphaScreen DR = AlphaScreen optical interference, dose response counter-screen; AlphaScreen optical interference counterscreen, cell-free; shares compounds with MITF inh; actives 6% (n = 480); IC50, µM; call rule not given here
AlphaScreen intf2 = optically interferes with AlphaScreen signal; shares compounds with MITF inh; LysRS AlphaScreen counterscreen, signal interference, triplicate; inhibition, % at 2.6 µM; actives 7.6% (n = 4,700); AID 1259376;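 active means inhibition above a cutoff derived from the DMSO control wells, cut at about 30% in these data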
* marks the source's active call; other numbers are inactive results; · = not tested or not shown.

SMILES	FBW7 act	GPR151 activ	MITF inh	TEAD-YAP block	MITF inh conf	AlphaScreen intf2	others
Cc1nc2ccc(I)cc2c(=O)n1-c1ccccc1	0	0	8	-14	·	·
CCCCCCC(=O)O[C@H]1CC[C@H]2[C@@H]3C[C@@H](O)C4=CC(=O)CC[C@]4(C)[C@H]3CC[C@]12C	·	-1	10	·	·	·
CN1CCN(Cc2ccc(O)c3ncccc23)CC1	-2	0	94*	-5	106*	101*
Cn1cccc1/C=C1/C(=O)NC(=S)N(c2ccc(Cl)cc2)C1=O	0	-2	21	1	·	·
CCc1ccc(CN2CCN(Cc3ccc(Cl)cc3)CC2)cc1	0	0	76*	4	11	18
CN1C(=O)NC(=O)/C(=C\c2ccc(Br)s2)C1=O	0	-1	23	-2	·	·
Cc1cccc(CN2CCN(Cc3ccccc3F)CC2)c1	0	-1	79*	-2	10	12
Clc1cccc(Cl)c1CNC1CN2CCC1CC2 (stereo not drawn)	0	2	0	3	·	·
CCc1nc(CN2CCCC(C(=O)c3cc(Cl)ccc3OC)C2)c(C)[nH]1 (stereo not drawn)	0	-1	11	5	·	·
CN(C)CCN(C)Cc1c[nH]c2ccccc12	0	0	64*	5	-1	5
Clc1cccc(CN2CCN(Cc3ccccc3Br)CC2)c1	0	-1	77*	-6	9	4
O=C1NC(=S)NC(=O)C1=Cc1ccccc1OS(=O)(=O)c1ccc2ccccc2c1	0	-1	7	-28	·	·
CC(Cc1ccsc1)NC1CCN(c2ccc(CC(=O)N3CCC(O)CC3)cc2)CC1 (stereo not drawn)	0	1	-3	0	·	·
Fc1ccc(CN2CCN(Cc3ccccc3Cl)CC2)cc1	0	0	70*	-12	11	30*
COc1ccc(CCNC2C3CC4CC(C3)CC2C4)cc1OC (stereo not drawn)	0	1	4	8	·	·
Cc1cccc(CN2CCN(Cc3ccccc3C)CC2)c1	0	0	64*	-6	-3	-4
CCOc1cc(CN2CCN(C(CC)CC)CC2)ccc1OC	0	0	78*	4	1	-5
CCOC(=O)c1c(C)n(Cc2ccccc2)c2ccc(OCC(O)CNCCO)cc12 (stereo not drawn)	0	0	5	1	·	·
CN1C2CCC1CC(OC(=O)CNC1CCCCC1)C2 (stereo not drawn)	0	3	55*	-5	8	14
COc1ccc(CCNCc2ccc(OC)cc2)cc1	0	-1	21	8	·	·
CC(C)OP(=O)(Cc1cccc(C#N)c1)OC(C)C	1	0	-5	9	·	·
COC(=O)C1=C(C(=O)OC)C2c3ccccc3C=CN2C(C(=O)OC)=C1C(=O)OC (stereo not drawn)	1	1	51*	3	51*	14
N#CC1=C(N)Oc2c(c(=O)oc3ccccc23)C1c1ccc(OCC(N)=O)cc1 (stereo not drawn)	0	0	-16	1	·	·
Fc1cccc(CN2CCN(Cc3ccc4c(c3)OCO4)CC2)c1	0	0	56*	-3	-2	3
CN1CCN(c2ccc(S(C)(=O)=O)cc2N)CC1	0	-1	26	-14	·	·
SMILES	FBW7 act	GPR151 activ	MITF inh	TEAD-YAP block	MITF inh conf	AlphaScreen intf2	others
COc1ccc(CN2CCN(c3ccccc3F)CC2)cc1OC	0	0	52*	-5	15	-9
Cc1cccc(CC(=O)N2CCN(Cc3nc4ccccc4[nH]3)CC2)c1	-1	1	55*	7	9	19
N#CC1=C(N)Oc2c(c(=O)oc3ccccc23)C1c1ccc(OC(=O)c2ccco2)cc1 (stereo not drawn)	0	-2	10	7	·	·
O=C(c1ccncc1)N1CCN(C2CC3CCC2C3)CC1 (stereo not drawn)	0	2	64*	-4	1	14
NC1CS(=O)(=O)C(Br)(Br)C1O (stereo not drawn)	0	0	-5	1	·	·
CC(C)Cn1c(=O)c(C(=O)NCc2ccco2)c(O)c2ccccc21	0	0	-4	-6	·	·
COc1ccc2[nH]cc(/C=C/[N+](=O)[O-])c2c1	-1	-1	6	-24	·	·
CCOC(=O)C1C2NC(=S)N(c3ccccc3OC)C1(C)Oc1c(OCC)cccc12 (stereo not drawn)	0	-1	16	-1	·	·
CCc1ccccc1N1Cc2ccccc2C1=N	0	2	-5	-8	·	·
CCOC(=O)C1C2NC(=S)N(c3ccc(CC)cc3)C1(C)Oc1c(OCC)cccc12 (stereo not drawn)	0	-1	54*	5	42*	27	AlphaScreen DR=>5.5
COc1cccc(N2CCN(Cc3ccccc3F)CC2)c1	0	-2	60*	-2	-10	-4
